Test results reported in PubChem BioAssay (NCATS).
Records with an inconclusive call do not appear. Activity calls are given as the source filed them. Calls come from the whole dose curve; as a rule, active = well fitted inhibition curve with a large enough effect; inconclusive = small, poorly fitted or top-dose-only effect; inactive = flat fitted curve, though single readings scatter.

These molecules were tested against Aldehyde dehydrogenase, mitochondrial (Homo sapiens) (UniProt P05091) (assay: qHTS for Inhibitors of the Aldehyde Dehydrogenase Family (ALDH2) Primary screen (AID 2061308;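 note: plate controls were vehicle for no effect and reference inhibitor for full effect; nearly all actives have a fitted effect of over 55% in size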)). Details: ALDH2 enzyme inhibition qHTS, 1536-well; series mostly up to 56 µM; activity change, negative = inhibition: at the top concentration.

**Q.** With O=C(N[C@H]1CN2CCC1CC2)c1cc2cccc(Cl)c2s1 as the molecule, how does the “activity change, negative = inhibition” value read?
**A.** -11.2% (inactive)

**Q.** With C/C=C(\C)C(=O)OC1CC2C(CC=C3CC(OC4CC(OC)C(OC5CC(OC)C(OC6OC(C)C(OC7OC(CO)C(O)C(O)C7O)C(OC)C6O)C(C)O5)C(C)O4)CCC32C)C2(O)CCC(C(C)=O)C12C (centres undefined) as the molecule, how does the “activity change, negative = inhibition” value read?
**A.** 3.46% [at 16.9 µM] (inactive)

**Q.** For C=C(C)C(=O)O[C@H]1[C@@H]2[C@H](C)C(=O)O[C@@H]2C[C@@H](C)[C@@H]2C=CC(=O)[C@]21C, which “activity change, negative = inhibition” value is on record?
**A.** -0.0973% (inactive)

**Q.** Which “activity change, negative = inhibition” value does the source give for CCN1C[C@]2(COC)[C@H](O)C[C@H](OC)[C@]34[C@@H]5C[C@]6(O)[C@H](OC(=O)c7ccccc7)[C@@H]5[C@@](O)([C@H]([C@H](OC)[C@H]23)[C@@H]14)[C@@H](O)[C@@H]6OC here?
**A.** -0.0186% (inactive)

**Q.** For COCC(C(=O)OC1CC2CCC(C1)N2C)c1ccccc1 (centres undefined), which “activity change, negative = inhibition” value is on record?
**A.** -4.51% (inactive)

**Q.** For CC1=CC2/C=C(\C)CCC(O)C3OC(C)(C)OC3CC(=O)OC23C(=O)NC(CC(C)C)C3C1C (centres undefined), which “activity change, negative = inhibition” value is on record?
**A.** -10.3% [at 28 µM] (inactive)

**Q.** Which “activity change, negative = inhibition” value does the source give for CC(C)(C)NC[C@H](O)c1ccc(O)cc1Cl here?
**A.** 5.17% (inactive)

**Q.** C[C@H]1C(=O)O[C@H]2[C@H](O)[C@]34C5OC(=O)[C@]3(O[C@@H]3OC(=O)[C@H](O)C34[C@H](C(C)(C)C)[C@H]5O)C12O (some centres undefined) was tested. Which “activity change, negative = inhibition” value did it give?
**A.** 12.3% [at 28 µM] (inactive)

**Q.** Which “activity change, negative = inhibition” value does the source give for CO[C@@H]1[C@@H](O)[C@@H](O[C@H]2CC[C@]3(C=O)C4CC[C@]5(C)[C@@H](C6=CC(=O)OC6)CC[C@]5(O)[C@@H]4CC[C@H]3C2)O[C@@H](C)[C@H]1O[C@@H]1O[C@H](CO[C@@H]2O[C@H](CO)[C@@H](O)[C@H](O)[C@H]2O)[C@@H](O)[C@H](O)[C@H]1O (some centres undefined) here?
**A.** 5.61% [at 16.9 µM] (inactive)

**Q.** C[C@H]1O[C@@H](O[C@H]2[C@@H](O)C[C@H](O[C@H]3[C@@H](O)C[C@H](O[C@H]4CC[C@@]5(C)[C@H](CC[C@@H]6[C@@H]5CC[C@]5(C)[C@@H](C7=CC(=O)OC7)CC[C@]65O)C4)O[C@@H]3C)O[C@@H]2C)C[C@H](O)[C@@H]1O was tested. Which “activity change, negative = inhibition” value did it give?
**A.** -7.47% [at 16.9 µM] (inactive)

**Q.** Which “activity change, negative = inhibition” value does the source give for CCCCOC(=O)c1ccnc2cc(C(OCCN3CCCCC3)c3ccccc3Cl)sc12 (centres undefined) here?
**A.** -11.4% (inactive)

**Q.** C=CC(C)(C)C12C=C(O)C(=O)N3/C(=C\c4cnc[nH]4)C(=O)NC31N(OC)c1ccccc12 (centres undefined) was tested. Which “activity change, negative = inhibition” value did it give?
**A.** 6.6% [at 28 µM] (inactive)

**Q.** For CC1=CC(=O)[C@@H](O)[C@@]2(C)C1C[C@H]1OC(=O)[C@H](O)[C@@]3(O)[C@@H](C)[C@@H](O)[C@H](O)C2[C@@]13C (some centres undefined), which “activity change, negative = inhibition” value is on record?
**A.** 12.3% (inactive)

**Q.** Which “activity change, negative = inhibition” value does the source give for CN1CCc2cc3c(cc2[C@H]1[C@@H]1OC(=O)c2c1ccc1c2OCO1)OCO3 here?
**A.** 6.65% (inactive)

**Q.** Which “activity change, negative = inhibition” value does the source give for C[C@]12CCC(=O)C=C1CC[C@@H]1[C@@H]2[C@@H](O)C[C@]2(C)C(=O)CC[C@@H]12 here?
**A.** 0.844% (inactive)

**Q.** Which “activity change, negative = inhibition” value does the source give for CCCCCn1cc(C(=O)c2cccc3ccccc23)c2ccccc21 here?
**A.** -3.38% (inactive)

**Q.** Which “activity change, negative = inhibition” value does the source give for CCC1C2CC3C4N(C)c5ccccc5C45CC(C2C5O)N3C1O (centres undefined) here?
**A.** -2.06% (inactive)

**Q.** With C[N@@+]1(CC2CC2)CC[C@]23c4c5ccc(O)c4O[C@H]2C(=O)CC[C@@]3(O)[C@H]1C5 as the molecule, how does the “activity change, negative = inhibition” value read?
**A.** 2.44% (inactive)

**Q.** C[C@@H]1C(=O)O[C@H]2[C@H](O)[C@@]34[C@@H]5OC(=O)[C@@]3(O[C@@H]3OC(=O)[C@@H](O)[C@@]34[C@H](C(C)(C)C)[C@H]5O)[C@@]12O was tested. Which “activity change, negative = inhibition” value did it give?
**A.** 8% [at 28 µM] (inactive)

**Q.** For CC(C)(C)[C@]1(O)C[C@@H]2OC(=O)C[C@@]23C(=O)O[C@@H]2OC(=O)[C@@H](O)[C@]213, which “activity change, negative = inhibition” value is on record?
**A.** 2.92% (inactive)

**Q.** With C/C=C(\C)C(O)C(C)/C=C(C)/C=C/C/C(C)=C/Cc1nc(OC)c(OC)c(O[C@@H]2O[C@@H](C)[C@H](O)[C@@H](O)[C@H]2O)c1C (some centres undefined) as the molecule, how does the “activity change, negative = inhibition” value read?
**A.** 2.08% [at 28 µM] (inactive)

**Q.** With CCOC(=O)c1ncn2c1CN(C)C(=O)c1c(I)cccc1-2 as the molecule, how does the “activity change, negative = inhibition” value read?
**A.** -1.56% (inactive)

**Q.** CC1=CC2/C=C(\C)CCCC(O)/C=C/C(=O)OC23C(=O)NC(CC(C)C)C3C1C (centres undefined) was tested. Which “activity change, negative = inhibition” value did it give?
**A.** -0.775% (inactive)

**Q.** Which “activity change, negative = inhibition” value does the source give for CC12CCC3C(CCC4(O)CC(O)CCC34C=O)C1(O)CCC2C1=CC(=O)OC1 (centres undefined) here?
**A.** 2.5% (inactive)

**Q.** C[C@]12CC[C@H](O)C[C@@H]1CC[C@@H]1[C@@H]2CC[C@]2(C)C(=O)CC[C@@H]12 was tested. Which “activity change, negative = inhibition” value did it give?
**A.** -14.6% (inactive)

**Q.** How did the “activity change, negative = inhibition” value turn out when CC(=O)OC[C@]12C[C@H](OC(=O)CC(C)C)C(C)=C[C@H]1O[C@@H]1[C@H](O)C[C@@]2(C)[C@]12CO2 was run?
**A.** 1.72% [at 28 µM] (inactive)

**Q.** C=CC(C)(C)c1[nH]c2cccc3c2c1C[C@@H]1[C@@H]3[C@@H](OC(C)=O)[C@H](C)CN1C was tested. Which “activity change, negative = inhibition” value did it give?
**A.** -7.78% (inactive)

**Q.** Which “activity change, negative = inhibition” value does the source give for C=C(CO)C(=O)O[C@H]1C/C(C)=C/CC/C(CO)=C/[C@H]2OC(=O)C(=C)[C@H]12 here?
**A.** 1.45% (inactive)

**Q.** With CCC1NC(=O)C2C(Cl)C(Cl)CN2C(=O)C(C(C)O)NC(=O)CC(c2ccccc2)NC(=O)C(CO)NC1=O (centres undefined) as the molecule, how does the “activity change, negative = inhibition” value read?
**A.** -1.94% [at 16.9 µM] (inactive)
